The results in this text go back to the supplement of paper PMC11006884.

Of roughly 6,500 targets only a part is listed; those with a hit were picked by preference. About 2% of all pairs of compound and target were hits.

UniProt P11216, sequence (P11216 whole entry, looked up): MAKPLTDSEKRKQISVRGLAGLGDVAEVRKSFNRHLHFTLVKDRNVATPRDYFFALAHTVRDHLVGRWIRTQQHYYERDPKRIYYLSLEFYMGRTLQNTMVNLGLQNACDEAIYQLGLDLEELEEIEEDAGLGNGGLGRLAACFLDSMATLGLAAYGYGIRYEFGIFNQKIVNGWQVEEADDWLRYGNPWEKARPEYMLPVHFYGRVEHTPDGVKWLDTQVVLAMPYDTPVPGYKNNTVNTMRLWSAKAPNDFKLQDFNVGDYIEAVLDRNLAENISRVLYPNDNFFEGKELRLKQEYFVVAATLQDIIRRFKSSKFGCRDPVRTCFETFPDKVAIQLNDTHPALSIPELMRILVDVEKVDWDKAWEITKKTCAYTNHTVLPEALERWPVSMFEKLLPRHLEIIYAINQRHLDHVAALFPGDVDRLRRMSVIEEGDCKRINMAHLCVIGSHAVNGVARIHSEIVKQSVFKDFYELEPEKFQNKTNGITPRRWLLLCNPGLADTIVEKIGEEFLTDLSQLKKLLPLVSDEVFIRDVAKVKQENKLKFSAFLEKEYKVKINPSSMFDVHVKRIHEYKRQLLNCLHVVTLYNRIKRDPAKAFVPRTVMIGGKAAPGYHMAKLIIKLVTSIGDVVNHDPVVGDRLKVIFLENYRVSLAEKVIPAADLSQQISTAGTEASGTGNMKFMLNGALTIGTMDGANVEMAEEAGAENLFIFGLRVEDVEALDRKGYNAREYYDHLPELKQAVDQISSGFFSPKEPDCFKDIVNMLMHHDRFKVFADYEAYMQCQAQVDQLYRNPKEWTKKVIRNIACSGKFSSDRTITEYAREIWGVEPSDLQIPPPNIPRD
UniProt P23921, sequence (P23921 whole entry, looked up): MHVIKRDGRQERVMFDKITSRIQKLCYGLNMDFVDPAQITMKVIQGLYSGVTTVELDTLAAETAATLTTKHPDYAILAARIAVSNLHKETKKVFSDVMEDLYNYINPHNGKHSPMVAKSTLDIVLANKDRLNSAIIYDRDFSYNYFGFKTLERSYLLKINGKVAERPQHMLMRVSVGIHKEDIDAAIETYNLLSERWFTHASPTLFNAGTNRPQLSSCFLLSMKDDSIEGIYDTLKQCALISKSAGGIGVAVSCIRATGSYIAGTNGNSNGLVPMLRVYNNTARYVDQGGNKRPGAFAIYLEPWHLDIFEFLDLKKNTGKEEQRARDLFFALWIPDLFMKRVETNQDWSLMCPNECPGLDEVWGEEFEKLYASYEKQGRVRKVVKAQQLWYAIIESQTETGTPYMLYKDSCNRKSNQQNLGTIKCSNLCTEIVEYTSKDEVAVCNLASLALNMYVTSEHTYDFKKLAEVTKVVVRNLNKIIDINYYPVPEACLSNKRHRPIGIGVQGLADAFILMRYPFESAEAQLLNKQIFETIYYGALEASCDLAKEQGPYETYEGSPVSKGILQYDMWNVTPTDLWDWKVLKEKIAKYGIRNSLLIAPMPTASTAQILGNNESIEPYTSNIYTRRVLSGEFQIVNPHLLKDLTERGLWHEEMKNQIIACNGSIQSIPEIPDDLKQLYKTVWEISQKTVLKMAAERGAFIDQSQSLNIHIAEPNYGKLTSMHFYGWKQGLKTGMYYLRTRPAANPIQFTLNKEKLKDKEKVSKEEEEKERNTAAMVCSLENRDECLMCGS
UniProt O95243, sequence (O95243 whole entry): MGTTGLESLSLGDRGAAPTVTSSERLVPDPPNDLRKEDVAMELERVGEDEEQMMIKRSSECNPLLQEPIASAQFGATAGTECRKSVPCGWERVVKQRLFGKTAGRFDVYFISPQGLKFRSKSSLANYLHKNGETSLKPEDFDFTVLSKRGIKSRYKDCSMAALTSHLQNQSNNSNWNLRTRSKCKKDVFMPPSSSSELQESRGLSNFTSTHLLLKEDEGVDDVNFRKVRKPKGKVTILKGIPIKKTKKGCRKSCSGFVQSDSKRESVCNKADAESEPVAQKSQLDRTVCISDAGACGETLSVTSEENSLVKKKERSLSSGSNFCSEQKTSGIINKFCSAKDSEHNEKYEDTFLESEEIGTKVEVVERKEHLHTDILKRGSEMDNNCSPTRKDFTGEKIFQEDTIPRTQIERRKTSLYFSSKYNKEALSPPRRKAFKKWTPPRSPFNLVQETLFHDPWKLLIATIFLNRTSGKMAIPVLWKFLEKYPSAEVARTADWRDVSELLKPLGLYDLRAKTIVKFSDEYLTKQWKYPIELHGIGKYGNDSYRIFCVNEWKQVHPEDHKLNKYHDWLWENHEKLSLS
UniProt P05455, sequence (P05455 whole entry, looked up): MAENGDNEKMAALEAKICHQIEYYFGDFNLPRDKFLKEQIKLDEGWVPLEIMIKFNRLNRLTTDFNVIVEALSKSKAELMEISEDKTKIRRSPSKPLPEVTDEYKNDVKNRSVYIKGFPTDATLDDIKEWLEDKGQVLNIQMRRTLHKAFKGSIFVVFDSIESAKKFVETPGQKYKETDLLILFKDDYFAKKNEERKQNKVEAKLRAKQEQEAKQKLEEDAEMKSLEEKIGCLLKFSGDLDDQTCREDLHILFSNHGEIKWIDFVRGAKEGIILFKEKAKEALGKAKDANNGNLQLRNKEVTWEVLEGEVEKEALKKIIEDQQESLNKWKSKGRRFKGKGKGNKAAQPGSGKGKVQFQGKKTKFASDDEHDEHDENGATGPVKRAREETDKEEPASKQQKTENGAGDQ
UniProt O95197, sequence (O95197 whole entry): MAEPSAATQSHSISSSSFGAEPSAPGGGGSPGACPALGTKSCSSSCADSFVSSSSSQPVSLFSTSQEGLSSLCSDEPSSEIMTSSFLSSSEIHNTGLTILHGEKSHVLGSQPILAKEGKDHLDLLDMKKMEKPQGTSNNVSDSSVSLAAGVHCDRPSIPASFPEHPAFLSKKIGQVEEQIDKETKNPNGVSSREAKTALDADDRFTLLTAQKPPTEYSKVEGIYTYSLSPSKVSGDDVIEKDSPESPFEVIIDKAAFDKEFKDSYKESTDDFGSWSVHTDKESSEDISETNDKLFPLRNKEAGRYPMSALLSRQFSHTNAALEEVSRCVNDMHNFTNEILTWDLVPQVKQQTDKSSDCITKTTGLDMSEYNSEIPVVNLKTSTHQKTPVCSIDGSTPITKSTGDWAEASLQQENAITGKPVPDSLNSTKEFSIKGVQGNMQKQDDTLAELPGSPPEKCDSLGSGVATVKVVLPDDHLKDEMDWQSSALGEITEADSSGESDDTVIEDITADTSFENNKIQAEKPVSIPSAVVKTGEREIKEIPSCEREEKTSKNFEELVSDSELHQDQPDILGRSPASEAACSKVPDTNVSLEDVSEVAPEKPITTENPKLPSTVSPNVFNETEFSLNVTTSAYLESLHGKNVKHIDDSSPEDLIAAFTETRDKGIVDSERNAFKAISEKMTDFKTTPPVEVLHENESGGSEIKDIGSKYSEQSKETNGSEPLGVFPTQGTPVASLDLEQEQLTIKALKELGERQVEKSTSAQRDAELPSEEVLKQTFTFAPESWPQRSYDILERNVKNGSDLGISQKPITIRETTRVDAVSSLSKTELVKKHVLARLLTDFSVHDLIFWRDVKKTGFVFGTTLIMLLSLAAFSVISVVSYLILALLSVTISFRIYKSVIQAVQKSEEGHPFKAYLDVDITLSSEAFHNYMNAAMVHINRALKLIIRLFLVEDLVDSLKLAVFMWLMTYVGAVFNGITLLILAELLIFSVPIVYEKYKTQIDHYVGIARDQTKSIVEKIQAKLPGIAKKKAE
UniProt O95639, sequence (O95639 whole entry, looked up): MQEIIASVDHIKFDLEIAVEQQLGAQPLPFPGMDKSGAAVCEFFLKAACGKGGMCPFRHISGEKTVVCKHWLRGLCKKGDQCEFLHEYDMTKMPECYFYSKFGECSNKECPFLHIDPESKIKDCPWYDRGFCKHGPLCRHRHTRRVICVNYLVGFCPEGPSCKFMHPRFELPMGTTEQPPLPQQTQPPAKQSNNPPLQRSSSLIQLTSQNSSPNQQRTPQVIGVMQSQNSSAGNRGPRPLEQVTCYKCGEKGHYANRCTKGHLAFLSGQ
UniProt P49915, sequence (P49915 whole entry, looked up): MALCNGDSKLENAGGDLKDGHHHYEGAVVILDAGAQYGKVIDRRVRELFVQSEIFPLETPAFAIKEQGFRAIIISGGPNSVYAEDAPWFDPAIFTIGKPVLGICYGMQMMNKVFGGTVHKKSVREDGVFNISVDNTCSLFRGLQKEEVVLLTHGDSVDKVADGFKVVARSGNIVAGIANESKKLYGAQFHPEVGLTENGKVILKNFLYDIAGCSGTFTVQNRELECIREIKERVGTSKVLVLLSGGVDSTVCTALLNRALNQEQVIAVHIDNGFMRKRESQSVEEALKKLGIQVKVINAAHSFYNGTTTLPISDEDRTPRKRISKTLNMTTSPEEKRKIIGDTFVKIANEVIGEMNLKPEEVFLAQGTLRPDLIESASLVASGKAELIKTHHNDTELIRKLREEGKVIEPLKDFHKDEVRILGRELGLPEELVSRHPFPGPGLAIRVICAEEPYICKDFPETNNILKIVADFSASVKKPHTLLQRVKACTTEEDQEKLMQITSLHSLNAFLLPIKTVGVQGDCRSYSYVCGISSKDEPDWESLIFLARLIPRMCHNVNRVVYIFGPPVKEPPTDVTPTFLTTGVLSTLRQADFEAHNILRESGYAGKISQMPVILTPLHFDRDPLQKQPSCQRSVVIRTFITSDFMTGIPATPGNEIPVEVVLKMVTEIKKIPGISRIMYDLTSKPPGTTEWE
UniProt P21964, sequence (P21964 whole entry, looked up): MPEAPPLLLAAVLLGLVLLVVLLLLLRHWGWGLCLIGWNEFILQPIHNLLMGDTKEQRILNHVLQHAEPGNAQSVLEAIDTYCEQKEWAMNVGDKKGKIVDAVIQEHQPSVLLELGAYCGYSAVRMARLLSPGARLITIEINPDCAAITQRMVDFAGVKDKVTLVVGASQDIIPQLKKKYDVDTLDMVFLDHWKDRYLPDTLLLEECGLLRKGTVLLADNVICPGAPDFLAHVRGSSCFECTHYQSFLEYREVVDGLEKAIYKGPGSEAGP
UniProt P10599, sequence (P10599 whole entry, looked up): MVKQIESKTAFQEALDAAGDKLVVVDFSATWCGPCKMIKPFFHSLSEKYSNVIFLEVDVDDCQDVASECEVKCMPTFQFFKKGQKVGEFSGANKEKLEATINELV

Compound in the assay: COC(=O)C#Cc1ccccc1 [methyl 3-phenylpropiolate]
The experiment in a line: log2 ratio of iodoacetamide-alkyne labeling of the cysteine site, DMSO over compound (competition); higher = stronger covalent engagement of the cysteine by the compound, active = 1 or more. Conditions: 500 µM; treatment time 1 h; system: HEK293T cell lysate. An outline of the steps: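 HEK293T lysate at 2 mg/mL was treated with vehicle or electrophile (500 µM) for 1 h at ambient temperature, then labelled with iodoacetamide alkyne (1 h), clicked to sCIP-TMT reagents, pooled, digested with trypsin overnight at 37 °C, enriched on streptavidin and eluted with acid. Peptides were analysed by Orbitrap Eclipse LC-MS/MS with FAIMS and quantified in FragPipe, using duplicate channels and three replicates, with cysteines quantified in only one replicate excluded. The log2 competition ratio for each cysteine is the mean control-channel reporter intensity divided by the mean compound-channel reporter intensity.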
Regarding MBD4 C268 (UniProt O95243), the “log2 ratio of iodoacetamide-alkyne labeling” value (“log2 ratio” for short) was 1.12 (active).
With MCM4 C162 (UniProt P33991), the “log2 ratio” value was 0.055 (inactive).
As for UniProt P14618_C49, the “log2 ratio” value was -0.193 (inactive).
Take ASS1 C132 (UniProt P00966): the “log2 ratio” value is 0.124 (inactive).
The figure for GALK1 C170 (UniProt P51570) is 0.0992 (inactive).
The figure for CKB C283 (UniProt P12277) is 0.217 (inactive); for MSH2 C333 (UniProt P43246) it is 1.16 (active).
The figure for RTN3 C34 (UniProt O95197) is 1.43 (active); for RRM1 C26 (UniProt P23921) it is 0.0708 (inactive).
Regarding HCFC1 C1872 (UniProt P51610), the “log2 ratio” value is 1.32 (active).
The figure for SSB C18 (UniProt P05455) is -0.139 (inactive); for UniProt P35568_C494 it is 0.123 (inactive); for PLCG1 C976 (UniProt P19174) it is 1.9 (active).
The figure for RPL9 C134 (UniProt P32969) is 0.0357 (inactive).
The figure for NF1 C383 (UniProt P21359) is 0.376 (inactive).
On to G6PD C385 (UniProt P11413), for which the “log2 ratio” value was 0.327 (inactive).
Then HSPA4 C417 (UniProt P34932), with 0.208 (inactive).
In the case of HNRNPM C653 (UniProt P52272), the “log2 ratio” value was 0.0149 (inactive).
With MCM5 C219 (UniProt P33992), the “log2 ratio” value is 1.34 (active).
The figure for TXN C35 (UniProt P10599) is 1.14 (active); for RPL4 C96 (UniProt P36578) it is 1.24 (active); for UniProt P41250_C616 it is -0.119 (inactive).
As for RPL27A C144 (UniProt P46776), the “log2 ratio” value is 0.155 (inactive).
The figure for LRPPRC C863 (UniProt P42704) is -0.00586 (inactive); for HPRT1 C206 (UniProt P00492) it is 0.0837 (inactive).
RPS3 C97 (UniProt P23396): the “log2 ratio” value is 2.45 (active).
For the target CPSF4 C110 (UniProt O95639), the “log2 ratio” value is -0.138 (inactive).
The figure for GMPS C137 (UniProt P49915) is 0.217 (inactive); for MCC C714 (UniProt P23508) it is 0.565 (inactive); for SP1 C604 (UniProt P08047) it is -0.0454 (inactive).
The figure for MAP1B C1228 (UniProt P46821) is 0.169 (inactive).
Take PYGB C326 (UniProt P11216): the “log2 ratio” value was 0.332 (inactive).
Then DNAJA1 C149 (UniProt P31689), with 0.14 (inactive); and UniProt P00519_C1100, with 0.9 (inactive).
The figure for COMT C241 (UniProt P21964) is 0.194 (inactive); for SEC24B C562 (UniProt O95487) it is 0.735 (inactive); for HSPA4L C421 (UniProt O95757) it is -0.0563 (inactive).
